Results on 40 compounds are retold here after PubChem BioAssay (NCI).

Compounds without any hit were thinned out: in the full panel of roughly 83,000, 20% have a hit.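 The test compound was applied at a single concentration to cells in 96-well plates for 48 hours, and percent growth was recorded.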 Calls of active or inactive are those of the source.

In this experiment the test system is SW-620 colon. As to the kind of experiment: NCI-60 one-dose screen, 48 h (100 = growth as untreated, 0 = no growth, -100 = all killed). As to conditions: 10 µM unless noted. As to the method: Growth inhibition of the SW-620 human tumor cell line is measured as a screen for anti-cancer activity. Cells are grown in 96 well plates and exposed to the test compound for 48 hours. Compounds are tested at a single concentration, which is 10^-5 M for most compounds. The reported endpoint is percent growth (GI% or GIPRCNT), where numbers from 0 - 100% represent growth inhibition, and numbers from -100% - 0 represent cell death. For example, a value of 40 represents 60% growth inhibition. A value of 0 means no net growth occurred over the course of the experiment. A value of -40 indicates 40% of cells at the beginning of the experiment died by the end of the experiment. A value of -100 means all cells are dead at the end of the experiment.
NCI-60 Human Tumor Cell Lines Screen was performed using the standard one-dose NCI protocol, which is described in more detail at https://dtp.cancer.gov/discovery_development/nci-60/default.htm.
Compounds with GIPRCNT values below 10 were considered active. Activity score was based on GIPRCNT using the following formula: […]
Score is 0 for GIPRCNT values of 100 or above, 50 for GIPRCNT values of 0, and 100 for GIPRCNT values of -100.
For the compound `Clc1ccc(-c2noc(/C=C\c3ccccc3)n2)cc1`, the growth is 110% (inactive).
For `Cc1ccc(C)c(CCO)c1` the value was 98.3% (inactive); for `COc1ccc(Br)c2c1C(=O)CC2`, 123% (inactive); for `CC1(C)OC(=O)CC1=O`, 100% (inactive).
For `Cc1cc(=O)n(Nc2ccccc2)c(O)c1C#N` the value was 98.6% (inactive).
For `CC(=O)CSc1ncnc2nc[nH]c12` the value was 96% (inactive).
`O=C(O)C1CCCN1C(=O)OCc1ccccc1` (stereo not given): the growth was 111% (inactive).
With `O=C(O)c1ccc(OCc2ccccc2)cc1`, the growth is 107% (inactive).
For `C=COC(=O)C(C)(C)C` the value was 98.4% (inactive); for `O=[N+]([O-])c1ccc2[nH]c(=S)n(/C=C(/c3ccc(Cl)cc3Cl)S(=O)(=O)Cc3ccc(Cl)cc3Cl)c2c1`, 114% (inactive); for `CC(C)(C)NCCC(O)c1cc(C(F)(F)F)nc2c(C(F)(F)F)cccc12` (stereo not given), 89.6% (inactive).
For `CCOC(=O)C(C#N)=C1CCN(C)CC1` the value was 97.2% (inactive).
For `CCCCN(C(=O)CC)c1ccccc1` the value was 98.7% (inactive).
`CC(=O)NCNC(C)=O`: the growth is 107% (inactive).
For `NC(CCl)=NCC12CC3CC(CC(C3)C1)C2` the value was 3.96% (active); for `O=c1[nH]c(=O)c2cc(Cl)cc(Cl)c2[nH]1`, 105% (inactive).
For `C=CCc1cc(OC)c(OC)c(OC)c1` the value was 91.8% (inactive).
For `Cc1ccc(S(=O)(=O)CCCl)cc1` the value was 110% (inactive); for `CCN(C(C)=O)c1ccc([N+](=O)[O-])cc1`, 98.2% (inactive).
Turning to `CC(=O)c1cccs1`, the growth is 108% (inactive).
For `CCOC(=O)C(COS(C)(=O)=O)(COS(C)(=O)=O)C(=O)OCC` the value was 110% (inactive); for `O=C1C=C(c2ccccc2)C(O)(c2ccccc2)C1` (stereo not given), 108% (inactive).
With `Cc1cccnc1NC1OC(=O)c2ccccc21` (stereo not given), the growth was 106% (inactive).
With `COc1ccc2c(c1)Nc1ccccc1S2`, the growth was 106% (inactive).
For `COc1c(CNC(=O)CCl)cc2[nH]c(C)cc2c1CNC(=O)CCl` the value was 55.1% (inactive).
For `Nc1ccc(F)cc1F` the value was 106% (inactive); for `Cc1cc(NC(=O)c2ccccc2)c(Cl)cc1N`, 106% (inactive).
On to `CC(=O)N=c1ccc2nc3c(cc(N)c4ccccc43)oc-2c1`, for which the growth is -88.7% (active).
For `COc1cc(N)c2ncccc2c1Cl` the value was 109% (inactive); for `CCOC(=N)CC(=O)Nc1cccc(C)c1Cl`, 94.9% (inactive); for `N#CC1(O)CCCCC1`, 110% (inactive).
For `O=C(Oc1ccccc1Cl)c1ccc(Cl)cc1Cl` the value was 98.9% (inactive); for `ClCC(Cl)C1CCC(Cl)C(Cl)C1` (stereo not given), 105% (inactive); for `Nc1ccc2c(c1)Cc1cc(N)c(N)cc1-2`, 100% (inactive).
For the compound `Oc1cccc(CNC2CCCCC2)c1`, the growth is 116% (inactive).
Regarding `N#Cc1ccc(OC(=O)Nc2c(Cl)cc(Cl)cc2Cl)cc1`, the growth is 118% (inactive).
For `N#C/C(=C\c1ccc2c(c1)OCO2)c1ccccc1` the value was 41.4% (inactive); for `C=CCN1CCCC1=O`, 102% (inactive); for `COc1cc(OC)c(NC(=O)C(Sc2nc(C)cc(C)c2C#N)c2ccccc2)cc1Cl` (stereo not given), 107% (inactive).
With `COc1nc2ccccc2s1`, the growth was 93% (inactive).
